# Rows were chosen to be rich in hits. Some 7.9% of all compounds tested hit in one or more screens of this group.
# SW480 rerep: A quantitative high throughput screen for small molecules that induce DNA re-replication in SW480 colon adenocarcinoma cells; SW480 DNA re-replication, Hoechst DNA content imaging, 48 h; Potency, µM (highest dose often 46.1 µM), actives largely listed as activators; actives 1.8% (n = 340,000); AID 624297, 2012; also: nearly all actives have a fitted effect of over 55% in size
#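 Image-based DNA-content assay: after two days of treatment, nuclei were labelled with the DNA dye Hoechst and imaged, and hits were compounds raising the count of nuclei showing high fluorescence intensity.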
# HT1080 IDH1KD tx: qHTS for induction of synthetic lethality in tumor cells producing 2HG: qHTS for the HT-1080-IDH1KD cell line | HT-1080 IDH1 knockdown viability, ATP luminescence, 48 h | Potency, µM (series often up to 46.1 µM), actives largely listed as cytotoxic | actives 2% (n = 360,000)
#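 Using the IDH1-knockdown HT-1080 line run in the same batch and compound series as the NT line, viability after 48 h at 37 °C was determined by CellTiter-Glo luminescence and expressed as % activity.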
# MCF10A rereplic: A quantitative high throughput screen for small molecules that induce DNA re-replication in MCF 10a normal breast cells; MCF 10A DNA re-replication, Hoechst nuclear intensity, 48 h; Potency, µM (top dose mostly 46.1 µM), actives largely listed as activators; actives 2.9% (n = 350,000); AID 624296, 2012; also: nearly all actives have a fitted effect of over 50% in size
# KB-V1 MDR tox: qHTS assay for MDR1-selective chemotherapeutics: Primary screen using the drug-selected MDR subline cells KB-V1; KB-V1 MDR cells viability, CellTiter-Glo, 72 h; Potency, µM (doses to about 46.1 µM), actives largely listed as cytotoxic; AID 1347076, 2019; actives 3.4% (n = 400,000); also: nearly all actives have a fitted effect of over 60% in size
#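 Cytotoxicity toward P-gp-expressing KB-V1 cells was determined as loss of CellTiter-Glo luminescence after 72 h at 37 degrees C. Compounds were tested in quantitative HTS format across a concentration range, with curves fitted to normalized data.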
# KB-3-1 tox: qHTS assay for MDR1-selective chemotherapeutics: Primary screen using the parental adenocarcinoma cell KB-3-1. actives 1.4% (n = 400,000). KB-3-1 viability, CellTiter-Glo ATP luminescence, 72 h. Potency, µM (top dose mostly 46.1 µM), usual class: cytotoxic; also: nearly all actives have a fitted effect of over 60% in size
#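 Here the drug-naive KB-3-1 line serves as comparator for MDR sub-line selectivity; cells received compound titrations, 72 h at 37 °C, then CellTiter-Glo readout.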
# HT1080NT lethal: qHTS for induction of synthetic lethality in tumor cells producing 2HG: qHTS for the HT-1080-NT fibrosarcoma cell line; HT-1080-NT fibrosarcoma viability, CellTiter-Glo ATP luminescence, 48 h; Potency, µM (doses to about 46.1 µM), hits mostly cytotoxic; actives 1.6% (n = 360,000); AID 686970, 2013;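 also: NT is the 2HG producing partner of a matched IDH1 knockdown line; nearly all actives have a fitted effect of over 55% in size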
#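 HT-1080-NT fibrosarcoma cells (2HG-overproducing), 750 cells/well in RPMI with 5% FBS, dosed after 2 h and incubated 48 h at 37C. CellTiter-Glo luminescence normalized to DMSO and no-cell wells; concentration-response curves fitted and classed.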
# A number is an active result; . = inactive; ? = inconclusive; / = no result shown; [ ] = remark or other dose. Calls follow the shape of the dose curve; as a rule, active = well fitted curve in the direction sought with a large enough effect; inconclusive = small, poorly fitted or top-dose-only effect, or another doubt; inactive = no such curve, though single readings can be large; an effect the other way counts as inactive or inconclusive.
SMILES,SW480 rerep,HT1080 IDH1KD tx,MCF10A rereplic,KB-V1 MDR tox,KB-3-1 tox,HT1080NT lethal
N#CC1c2ccccc2-n2nncc2CN1Cc1cc(Cl)cc(Cl)c1 (stereo unspecified),?,6.51µM,6.51µM,?,5.8µM,8.2µM
CC(=O)O[C@@H]1CC[C@]2(C)C3CC[C@@]4(C)C(C[C@@H](O)[C@@H]4O)C3[C@@H](OC(C)=O)C[C@H]2C1 (stereo partly specified),.,.,.,.,.,.
Cc1cccc(CNCCc2c[nH]c3ccccc23)c1,?,?,.,.,?,15µM
Cc1cccc(/C(N)=N/OC(=O)N2CCOCC2)c1,?,11µM,?,?,.,?
CC1(C)C(=O)CCC2C1=CCC1C2CCC2(C)C(O)CCC12 (stereo unspecified),.,.,.,.,.,.
O=c1[nH]c2ccccc2n1C1CCN(C(c2nnnn2-c2ccc3c(c2)OCCO3)C2CC2)CC1 (stereo unspecified),/,?,/,.,?,?
OCC(O)[C@H]1O[C@@H]2O[C@H](C(Cl)(Cl)Cl)O[C@@H]2[C@H]1O (stereo partly specified),.,/,.,/,/,/
C[C@](O)(CS(=O)(=O)c1ccc(F)cc1)C(=O)Nc1ccc(C#N)c(C(F)(F)F)c1,.,/,.,/,/,/
Cc1ccc(C2=NOC(C)(c3nnc(-c4ccccc4)o3)C2)cc1 (stereo unspecified),.,.,?,?,.,.
CCCNC(=O)c1cc2c(c(-c3cccc(-c4cc5ccccc5o4)c3)n1)[C@H](CCO)N(C(=O)NC(C)C)C2,/,?,/,?,.,?
COc1ccc(-n2c(/C=C\c3ccccc3F)nc3ccccc3c2=O)c(OC)c1,/,/,/,.,.,/
C[C@H]1O[C@@H](O[C@H]2[C@@H](O)C[C@H](O[C@H]3[C@@H](O)C[C@H](O[C@H]4CC[C@@]5(C)[C@H](CC[C@@H]6[C@@H]5CC[C@]5(C)[C@@H](C7=CC(=O)OC7)CC[C@]65O)C4)O[C@@H]3C)O[C@@H]2C)C[C@H](O)[C@@H]1O,0.21µM,0.15µM,0.065µM,0.18µM,?,0.21µM
CCOC(=O)C1=C(Cc2ccc(Cl)cc2)C(=O)c2ccccc2C1=O,?,10µM,?,?,.,11µM
CN(C)CCNC(=O)C(=O)NCC1OCCCN1S(=O)(=O)c1cccs1 (stereo unspecified),?,.,.,.,?,.
CN(C)CCOc1ccc(/C(=C(/CCCl)c2ccccc2)c2ccccc2)cc1,.,?,4.6µM,?,.,.
CC(=O)O[C@@]12CO[C@@H]1C[C@@H](O)[C@@]1(C)C(=O)[C@H](O)C3=C(C)[C@@H](OC(=O)[C@H](O)[C@@H](NC(=O)c4ccccc4)c4ccccc4)C[C@@](O)([C@@H](OC(=O)c4ccccc4)C12)C3(C)C (stereo partly specified),8.2µM,0.013µM,?,.,0.01µM,0.21µM
CCCOP(=O)(OCCC)C(Nc1ccc(C(C)C)cc1)c1ccc([N+](=O)[O-])cc1 (stereo unspecified),20.6µM,?,?,11.6µM,?,?
Cc1ccccc1-n1c(/C=C/c2ccccn2)nc2ccccc2c1=O,.,.,18µM,?,.,.
O=C(CN1CC=C(c2ccccc2)CC1)NC(=O)NC1CCCCC1,.[1.84 µM],.,21µM,.,.,.
C=CC[C@@H](CC(=O)N(CCO)Cc1ccccc1)C(=O)NC[C@H](OC(=O)[C@@H](CC=C)CC(=O)OC(C)(C)C)c1ccccc1,.,.,.,.,?,.
O=C1C(=Cc2cn(-c3ccccc3)nc2-c2ccc(OCc3ccc(Cl)cc3)cc2)SC(=S)N1CCS(=O)(=O)O,/,.,/,?,8.2µM,?
COC1CC(C)C(OC)c2cc(O)cc(c2O)NC(=O)C(C)=CC=CC(C)C(OC(N)=O)C(C)=CC(C)C1OC (stereo unspecified),2.6µM,23µM,5.8µM,.,.,.
CCC1(CC)C(=O)NC(=O)NC1=O,.,/,.,/,/,/
c1ccc2c(CNC3CCCCCC3)c[nH]c2c1,.,20µM,.,?,?,?
O=C(CCC1CCCC1)c1c(O)c2ccccc2oc1=O,.,.,18µM,.,?,.
SMILES,SW480 rerep,HT1080 IDH1KD tx,MCF10A rereplic,KB-V1 MDR tox,KB-3-1 tox,HT1080NT lethal
O=C1NC(=O)N(c2cccc(Br)c2)C(=O)/C1=C/c1ccsc1,.,23µM,.,.,.,?
O=C(O)c1c[nH]c2ccc(S(=O)(=O)N(CCCl)CCCl)cc12,.,.,.,.,.,.
O=c1oc2ccccc2c(O)c1C(c1ccccn1)c1c(O)c2ccccc2oc1=O,.,.,.,.,.,.
COc1ccc(/C=C/c2nc3ccccc3c(=O)n2-c2ccc(C)cc2)cc1O,/,/,/,.,.,/
O=C1CC2OCC=C3CN4CC[C@]56c7ccccc7N1C5C2[C@H]3C[C@H]46 (stereo partly specified),.,/,/,/,/,/
NCCNc1ccc([N+](=O)[O-])c2cccnc12,.,.,0.65µM,.,?,.
CC(=O)OO,.,/,.,/,/,/
CCN(CC)C(=O)c1ccc(NC(=O)CCCSc2ccccc2)cc1,.,.,.,.,.,.
CC(C)(O)/C=C/C(=O)[C@](C)(O)C1[C@H](O)C[C@@]2(C)C3CC=C4C(C[C@H](O)[C@@H](O)C4(C)C)[C@]3(C)C(=O)C[C@]12C (stereo partly specified),?,1.3µM,1.3µM,.,?,1.3µM
CCCCCCn1c(=O)c(C(=O)Nc2nc(CC(=O)OCC)cs2)c(O)c2ccccc21,.,.,?,2.06µM,?,.
c1ccc2c(CN3CCOCC3)c[nH]c2c1,.,.,.,.,.,.
